# The panel holds about 83,000 compounds, 20% with a hit somewhere; the sample as a whole holds those more often.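 96-well plates, one dose, 48 hours. Percent growth reported; active if below 10.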 Unmarked numbers belong to inactive results. Active and inactive are the calls of the source.
# Test system: UO-31 renal
# Test: NCI-60 one-dose screen, 48 h (100 = growth as untreated, 0 = no growth, -100 = all killed)
# Settings: 10 µM unless noted
row,Structure (SMILES),growth
1,Nc1nc2ccc(CNc3ccc(C(=O)NC(CC(=O)O)C(=O)O)cc3)cc2c(=O)[nH]1 (centres undefined),16.9%
2,Cc1cn(C2CC(F)C(CO)O2)c(=O)[nH]c1=O (centres undefined),77.6%
3,CN(C)C(=O)Nc1nc2cc(Cl)c(Cl)cc2[nH]1,20.4%
4,Cc1cccc(NC(=O)CCc2ccc(N3C(N)=NC(N)=NC3(C)C)cc2)c1,115%
5,COc1cc(/C=C/C(=O)c2c(C)[n+]([O-])c3ccccc3[n+]2[O-])ccc1O,80.4%
6,CCC1CN2C(=N1)c1ccccc1-c1cc(Cl)ccc12 (centres undefined),-43% (active)
7,CC(C(C(=O)N1CCCCC1)N1CCCCC1)N1CCCCC1 (centres undefined),94.9%
8,NC(CSC(c1ccccc1)(c1ccccc1)c1ccc(F)cc1)C(=O)O (centres undefined),25.3%
9,CS(=O)(=O)OCC(COS(C)(=O)=O)C(c1ccccc1)c1ccccc1,91.2%
10,S=c1ssnc1-c1ccccn1,-40.8% (active)
11,O=C(Cn1c2ccccc2c2ccncc21)N/N=C/c1cc(O)c(O)c(O)c1,98.6%
12,CN(C)c1ccc(/C=N/N=C(N)N)cc1,72.5%
13,Cc1cc2c(cc1C)N(C(=O)CCl)CCN2C(=O)CCl,-81.5% (active)
14,O=C(O)c1cc2ccccc2cc1Nc1ccccc1,82.5%
15,O=C(Nc1ccccc1Cl)c1c[nH]c(=O)c(-c2ccc(N3CCCOC4(CC4)C3)cc2)c1,65.7%
16,Clc1ccc2c(c1)nnn1c3ncccc3c(Br)c21,58.9%
17,Cc1nssc1=S,87.9%
18,FC(F)(F)c1cn(CC2CNC2)c2ncnc(Cl)c12,102%
19,CN1CCN(Cn2nc(-c3cc(Cl)cc(Cl)c3Cl)n(/N=C/c3ccc(Cl)cc3)c2=S)CC1,88%
20,NC(N)=N/N=C/c1ccc([N+](=O)[O-])cc1,82.6%
21,CC1=C2C(=C[C@@](C)(CO)[C@@H]2OC(=O)N(C)CCN(C)C(=O)OC(C)(C)C)C(=O)[C@](C)(O)C12CC2,-60.4% (active)
22,Nc1nc(=S)ss1,95.4%
23,COC(=O)c1oc2c(C(C)=O)c(OCCN3CCCCC3)ccc2c1C,84.5%
24,Cc1cc[n+](CCCC[n+]2ccc(C)cc2)cc1,96%
